According to PubChem BioAssay AID1619 (SRMLSC, 2009):
Screen size: about 220,000 compounds; about 830 (0.38%) were called active.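 How the source made its calls: active means compound inhibiting the enzyme by more than half at any dose during confirmatory dose-response retesting; inconclusive means strong single-dose inhibitors picked by rank but not retested; inactive means the rest.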 Only a sample is shown. Results with a measured potency or affinity are listed apart.

These compounds were tested against Leucine aminopeptidase (Plasmodium falciparum (isolate 3D7)) (UniProt Q8IL11) (assay: P. falciparum M17LAP inhibitors, primary screen, biochemical, fluorogenic H-Leu-NHMec substrate, 1536-well (AID 1619;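 further: plate controls were full reaction with DMSO carrier for no effect and no enzyme background for full effect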)). Conditions: recombinant M17LAP, H-Leu-NHMec fluorogenic kinetic assay; at 30 µM; hits give high values.
Leucine aminopeptidase (Plasmodium falciparum (isolate 3D7)), sequence (Q8IL11 whole entry, looked up): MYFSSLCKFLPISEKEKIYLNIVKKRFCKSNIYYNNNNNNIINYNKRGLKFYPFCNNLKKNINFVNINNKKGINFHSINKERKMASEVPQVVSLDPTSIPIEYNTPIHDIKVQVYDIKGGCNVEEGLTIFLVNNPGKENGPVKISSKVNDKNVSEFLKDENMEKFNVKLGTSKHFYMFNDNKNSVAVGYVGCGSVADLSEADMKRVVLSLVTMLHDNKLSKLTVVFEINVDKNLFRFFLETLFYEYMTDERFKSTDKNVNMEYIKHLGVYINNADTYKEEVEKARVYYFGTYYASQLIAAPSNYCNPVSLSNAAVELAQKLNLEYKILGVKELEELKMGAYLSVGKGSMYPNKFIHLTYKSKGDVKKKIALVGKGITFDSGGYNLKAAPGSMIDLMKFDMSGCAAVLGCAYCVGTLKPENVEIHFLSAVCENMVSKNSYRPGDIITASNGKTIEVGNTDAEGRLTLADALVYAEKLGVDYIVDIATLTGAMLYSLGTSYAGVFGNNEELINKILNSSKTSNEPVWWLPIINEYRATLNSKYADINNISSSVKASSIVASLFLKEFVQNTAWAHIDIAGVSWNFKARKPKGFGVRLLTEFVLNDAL

inhibition, inactive:
CC(=O)c1ccc(Nc2ccc(-c3ccccc3F)nn2)cc1 28.4%
COC(=O)c1ccccc1NC(=O)C(C)c1ccc([N+](=O)[O-])cc1 (stereo not drawn) -0.59%
N#C/C(C(=O)NCc1ccccc1)=C1/N=C(NC(=O)c2cccs2)c2ccccc21 5.68%
CCOC(=O)C1=C(C)N=C2SCCC(=O)N2[C@@H]1c1cccs1 3.63%
NC(=O)CC(NC(=O)Cc1cccc2ccccc12)c1ccc(NC2CCC2)c([N+](=O)[O-])c1 (stereo not drawn) 15%
COC(=O)c1cn(C(=O)c2cccc(C)c2)c2ccccc12 1.71%
Cc1ccc(C(=O)NC(=S)NNC(=O)COc2ccccc2C)cc1 -0.9%
Cc1cccc(C(=O)NC(=S)NNC(=O)c2ccc(Cl)cc2)c1 86.2%
Cc1cccc(C(=O)NC(=S)Nc2ccccc2C(=O)O)c1 3.36%
O=C(NC(=S)NNC(=O)c1ccccc1F)c1cccnc1 5.36%
Cc1cccc(C(=O)NC(=S)NNC(=O)COc2ccc(Cl)cc2)c1 8.45%
O=C(Cc1ccccc1)NNC(=S)NC(=O)c1cccnc1 13.8%
Cc1cccc(NC(=S)NNC(=O)Cc2ccccc2)c1 15.6%
O=C(NNC(=S)NC(=O)c1cccnc1)c1ccc(Cl)cc1 71.2%
O=C(O)c1ccc2c(c1)SC1=NS(=O)(=O)CCN12 -2.18%
CCN1CCN(C(=O)CSc2cc(=O)n(CC)c3ccccc23)CC1 4.46%
CCC(C)NC(=O)CS(=O)Cc1nc(-c2ccccc2C)oc1C (stereo not drawn) 2.41%
Cn1c(N)c(C(=O)c2ccc(F)cc2F)c(=O)n(C)c1=O 5.53%
COC(=O)[C@H](Cc1ccccc1)NC(=O)O[C@H]1C(=O)c2ccc(OC)cc2O[C@@H]1c1ccc2c(c1)OCO2 -10.7%
O=C(O)[C@H]1CCCC[C@H]1C(=O)Nc1ccc(Nc2ccccc2)cc1 54.9%
O=C(O)Cc1ccc(NC(=O)C2CC=CCC2C(=O)O)cc1 (stereo not drawn) 11.1%
O=C(O)C1CCCCC1C(=O)Nc1ccc(-c2ccccc2)cc1 (stereo not drawn) 6.02%
CN(C(=O)c1ccc(NC(=O)C2CC=CCC2C(=O)O)cc1)c1ccccc1 (stereo not drawn) 45.1%
CCCOC(=O)c1ccc(NC(=O)C2C3CCC(C3)C2C(=O)O)cc1 (stereo not drawn) 43.4%
CC(=O)Nc1ccc(NC(=O)[C@@H]2CCCC[C@@H]2C(=O)O)cc1 -3.15%
COC(=O)c1ccc(NC(=O)C2C3CCC(C3)C2C(=O)O)cc1 (stereo not drawn) 39%
CC(=O)Nc1ccc(NC(=O)C2CCCCC2C(=O)O)cc1 (stereo not drawn) 8.65%
O=C(O)CCSCCCN1C(=O)c2cccc3cccc(c23)C1=O 8.08%
CCCc1cc(=O)[nH]c(SCC(=O)Nc2cc(C)on2)n1 3.41%
Cc1ccc(C2CC(C(F)(F)F)n3nc(C(=O)Nc4c(C)n(C)n(-c5ccccc5)c4=O)cc3N2)cc1 (stereo not drawn) 2.06%
COc1ccc(NC(=O)c2ccc(-n3c(C)ccc3C)cc2)c(OC)c1 4.59%
Cc1nc(C)c(-c2csc(Nc3ccc(F)cc3)n2)s1 -0.33%
Cc1ccc(Oc2ncc(-c3ccc(Cl)cc3)cn2)cc1 -3.58%
CCOC(=O)N1CCN(c2cc(N)c([N+](=O)[O-])cc2F)CC1 -0.96%
Cc1ccc(C(=O)Nc2ccn(Cc3ccc(F)cc3)n2)o1 2%
COc1ccc(C(=O)Nc2cccc(C(=O)NCc3ccccc3)c2)cc1 3.07%
Oc1ccc(C(c2nnnn2CCc2ccccc2)N2CCN(c3nc4ccccc4s3)CC2)cc1 (stereo not drawn) 3.87%
CCOC(=O)NCc1ccc(Cl)c(Cl)c1 -9.33%
CC(C)(C)OC(=O)CN1C(=O)C(Sc2n[nH]c(-c3ccccc3)n2)CCc2ccccc21 (stereo not drawn) 3.43%
CCSc1nc(N)nc(-c2cccs2)c1C#N 5.48%
CN(Cc1ccccc1)Cc1nc2c([nH]1)c(=O)[nH]c(=O)n2C -7.23%
CC(NC(=O)c1cccnc1)C(c1cccs1)N1CCN(C)CC1 (stereo not drawn) 0.81%
CN(C1CCCCC1)S(=O)(=O)c1ccc(NC(=O)C2CCCCC2C(=O)O)cc1 (stereo not drawn) 44%
O=C(O)Cc1ccc(NC(=O)C2CCCCC2C(=O)O)cc1 (stereo not drawn) 19%
CCOC(=O)N1CCN(C(=O)c2ccc(CS(=O)(=O)c3c(Cl)cccc3Cl)o2)CC1 3.87%
CCCCOc1ccc(C(=O)OCC(=O)Nc2cc(C)on2)cc1 2.23%
CCOC(=O)c1c(CSCc2ccccc2)oc2ccc(O)c(CN(C)C)c12 -2.1%
Cc1ccc2c(=O)[nH]c(Cc3ccccc3C(=O)O)nc2c1 2.27%
Cc1ccc(N/N=C2/CCCNC2=O)cc1 40.4%
Cc1ccc(NN=C2c3ccccc3-c3ccccc32)cc1 5.01%
Cc1ccc(N(CC(O)CN2C(=O)NC(C)(C)C2=O)S(=O)(=O)c2ccc(C)cc2)cc1 (stereo not drawn) -16.4%
O=C(O)c1ccc(N/N=C/c2ccc(F)c(F)c2)cc1 50.5%
Cc1ccc(/C=N/Nc2ccc(Cl)c(C(=O)O)c2)s1 49.5%
O=C(O)c1ccc(/C=N/NC(=O)c2ccc(F)cc2)cc1 7.3%
Cc1ccc(/C=N/Nc2cccc(C(=O)O)c2)s1 53.6%
O=C(O)c1ccc(/C=N/Nc2cccc(C(F)(F)F)c2)cc1 16.4%
CC(C)(C)c1ccc(/C=N/Nc2cccc(C(=O)O)c2)cc1 12.1%
O=C(O)c1ccc(N/N=C/c2ccc(-c3ccccc3)cc2)cc1 2.22%
Fc1ccc(N/N=C/c2ccncc2)c(F)c1 -6.64%
C=CCNC(=O)CN1CCC(NC(=O)c2ccco2)CC1 4.27%
Cc1ccc(/C=N/NC(=O)Cn2cncn2)cc1 2.86%
CC(=O)N1CCN(c2ccc(NC(=O)c3ccc4c(c3)OCO4)cc2)CC1 -9.38%
COc1ccc(C2Nc3ccccc3C(=O)N2c2ccccc2)cc1CN1CCOCC1 (stereo not drawn) -163%
CC(/C=C/c1ccc2c(c1)OCO2)=N/NC(=O)c1cccnc1 17.2%
Cc1ccc(NNC(=O)c2ccc(Cl)cc2)nn1 17.4%
COc1cc(/C=N/Nc2ccc(C(=O)O)cc2)ccc1O 22.3%
COc1ccc(/C=N/Nc2ccc(C(=O)O)cc2)cc1OC 25.7%
CCOc1ccc(OCC)c(NC(=O)C2CCCN(S(=O)(=O)c3c(C)noc3C)C2)c1 (stereo not drawn) 3.89%
COc1ccc(OC)c(N/C=C2/CCCCC2=O)c1 5.47%
CC(=O)COc1ncn(-c2ccccc2)n1 42.4%
NC(=O)COc1ncn(-c2ccccc2)n1 1.05%
CCCCC(=O)Nc1nnc(-c2ccc(OC)cc2)s1 4.4%
O=C(CN1C(=O)NC2(CCCC2)C1=O)OCc1cc(=O)n2cc(Br)ccc2n1 -0.9%
O=C1CCCCN1CCc1c[nH]c2ccccc12 15.4%
COc1ccc(N2CCN(c3n[nH]c(N)n3)CC2)cc1 0.79%
COc1ccc(-n2nc3c(N)n[nH]c3cc2=O)cc1 -0.44%
O=C(CC12CC3CC(CC(C3)C1)C2)NC(=S)NCc1ccccc1 -4.21%
Cc1cccnc1CN1CCN(C(=O)c2cc(COc3ccc4ncccc4c3)on2)CC1 0.97%
Cc1ccccc1NC(=O)c1cnc2ccccn2c1=O 2.31%
O=C(Nc1cccc(C(F)(F)F)c1)c1cccnc1 -1.75%
Cn1ncc(N)c1C(=O)Nc1cccc(C(F)(F)F)c1 1.2%
CSc1nc2nc3c(cc2c(=O)n1-c1ccc(C)cc1)COC(C)(C)C3 3.67%
CCc1ccc(CN(C)C(=O)CCc2nnc(Cc3cccc(C)c3)o2)nc1 -6.64%
Cc1cccc(C)c1NC(=O)CSCCO 0.75%
Cc1cccc(C)c1NC(=O)CSCC(=O)O 4.91%
CCOC(=O)CSc1nc(-c2ccccc2)nc2ccc(C)cc12 2.78%
CC1CN(c2nc(-c3ccccc3)nc3ccccc23)CC(C)O1 (stereo not drawn) 4.44%
CCN(CC)c1ccc(/C=c2\sc3nnc(-c4ccccc4Cl)n3c2=O)cc1 1.48%
CCN(CC)c1ccc(/C=c2/sc3nnc(-c4ccccc4C)n3c2=O)cc1 9.78%
Cc1ccc(/C=c2\sc3nc(-c4cccs4)nn3c2=O)o1 79.6%
Cc1ccc(/C=c2\sc3nc(-c4ccco4)nn3c2=O)o1 42.2%
CCc1ccc(NC(=O)C(C)Nc2ccc(S(=O)(=O)NC(C)=O)cc2)cc1 (stereo not drawn) 3.98%
O=[N+]([O-])c1cccc(-c2nnn(C34CC5CC(CC(C5)C3)C4)n2)c1 -10.4%
COc1ccc(N(CC(=O)Nc2ccc3c(c2)OCO3)S(=O)(=O)c2ccc(C)cc2)cc1OC -12.9%
COc1ccc(C(=O)CC2OC(=O)c3c2ccc(OC)c3OC)cc1 (stereo not drawn) 9.31%
COc1ccc2c(c1OC)C(=O)OC2CC(=O)c1ccc(O)cc1 (stereo not drawn) 14.4%
O=C(O)Cn1cc(/C=C2\SC(=O)N(c3ccccc3)C2=O)c2ccccc21 15%
CC(C)n1cc(/C=C2\NC(=O)N(c3cccc(Cl)c3)C2=O)c2ccccc21 -7.4%
